# Reference: the supplement of paper PMC9135407
# Values joined by “and” are separate entries in the source; they are usually repeats but may differ in a detail not shown here. Equal values may be shown once. The whole screen tested about 5,800 compounds, of which about 620 (11%) showed activity. This is one part of a sample in which actives are shown more often than they occur. A number with no mark means an inactive call.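 Rule for the calls: active = score above a cut-off or among the top three wells of a plate; in these data no inactive exceeds 0.85.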
# Test system: primary human hepatic stellate cells (donor 1)
# Assay: scaled lipid accumulation score (0 = DMSO-like, 1 = nortriptyline-like); higher = stronger HSC inactivation (lipid re-accumulation), active = hit call of the paper
# Conditions: 48 h
# Protocol: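 Primary lipid accumulation screen in primary human hepatic stellate cell myofibroblasts (donor 1, passage 8) in 384-well plates. 100 nL of library compound was pin-transferred into 30 µL medium in duplicate, and cells were treated for 48 h. The 'Scaled' score combines distance from plate baseline, toxicity and reproducibility penalties, and is normalised to nortriptyline (positive) and DMSO (negative) controls on each plate. A hit is defined as scaled >0.85 or among the top 3 wells per plate.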
# [1] = library stock concentration: 3.33 mM
# [2] = library stock concentration: 10 mM
# [3] = library stock concentration: 80 uM
# [4] = library stock concentration: 400 uM
# [5] = library stock concentration: 2 mM
smiles,measurement,setting,value
Cc1ccc(S(=O)(=O)C=CC#N)cc1,scaled lipid accumulation score,[1],0.718
same,scaled lipid accumulation score,[2],0.445
Cc1ccc(S(=O)(=O)/C=C/C#N)cc1 [listing 1 of 2 here],scaled lipid accumulation score,[2],0.931 (active)
CC(C)(C)c1ccc(S(=O)(=O)/C=C/C#N)cc1 [listing 1 of 2 here],scaled lipid accumulation score,[2],1.12 (active)
Cc1ccc(S(=O)(=O)/C=C/C#N)cc1 [listing 2 of 2 here],scaled lipid accumulation score,[3],≤ -0.001
same,scaled lipid accumulation score,[4],≤ -0.001
same,scaled lipid accumulation score,[5],0.813
same,scaled lipid accumulation score,[1],0.807
same,scaled lipid accumulation score,[2],0.729 and 0.437
same,scaled lipid accumulation score,library stock concentration: 24.1 mM,0.648
CC(C)(C)c1ccc(S(=O)(=O)/C=C/C#N)cc1 [listing 2 of 2 here],scaled lipid accumulation score,[2],0.172
"CC(C)(C)c1ccc(S(=O)(=O)Nc2ccc(-n3ccnc3)cc2)cc1 [Stem-Cell Factor/c-Kit Inhibitor, ISCK03]",scaled lipid accumulation score,[1],≤ 0
Cc1cc2c(C(=O)NCC(C)c3ccccc3)c(O)c(O)cc2c(O)c1-c1c(C)cc2c(C(=O)NCC(C)c3ccccc3)c(O)c(O)cc2c1O (stereo not given) [Sabutoclax],scaled lipid accumulation score,[1],0.768
same,scaled lipid accumulation score,[2],0.582
COc1cc(CCc2cc(NC(=O)c3ccc(N4CC(C)NC(C)C4)cc3)n[nH]2)cc(OC)c1 (stereo not given),scaled lipid accumulation score,[3],≤ -0.016
same,scaled lipid accumulation score,[4],≤ -0.016
same,scaled lipid accumulation score,[5],0.369
same,scaled lipid accumulation score,[1],0.476
same,scaled lipid accumulation score,[2],0.5
CC(Cc1ccccc1)Nc1ncnc2c1ncn2C1OC(CO)C(O)C1O (stereo not drawn) [R(-)-N6-(2-Phenylisopropyl)adenosine],scaled lipid accumulation score,[2],≤ -0.055
N#Cc1c(O)c2c(-c3ccc(-c4ccccc4O)cc3)csc2[nH]c1=O,scaled lipid accumulation score,[1],0.004
same,scaled lipid accumulation score,[2],≤ 0 and 0.001
CC1(C)S[C@@H]2[C@H](NC(=O)COc3ccccc3)C(=O)N2[C@H]1C(=O)O [Penicillin v potassium],scaled lipid accumulation score,library stock concentration: 5.1 mM,0.003
same,scaled lipid accumulation score,[2],≤ 0
CC1(C)S[C@@H]2[C@H](NC(=O)COc3ccccc3)C(=O)N2[C@H]1C(=O)O [Penicillin V],scaled lipid accumulation score,[2],≤ 0
Cc1ccc(Sc2cncc3sc(C(N)=O)cc23)cc1,scaled lipid accumulation score,[1],0.183
same,scaled lipid accumulation score,[2],0.478 and 0.373
CCOC(=O)CCC(=O)O[C@H]1[C@H](O[C@@H]2[C@@H](C)[C@H](O[C@H]3C[C@@](C)(OC)[C@@H](O)[C@H](C)O3)[C@@H](C)C(=O)O[C@H](CC)[C@@](C)(O)[C@H](O)[C@@H](C)C(=O)[C@H](C)C[C@@]2(C)O)O[C@H](C)C[C@@H]1N(C)C [Eryped],scaled lipid accumulation score,[2],≤ 0
CCOC(=O)CCC(=O)O[C@H]1[C@H](O[C@@H]2[C@@H](C)[C@H](O[C@H]3C[C@@](C)(OC)[C@@H](O)[C@H](C)O3)[C@@H](C)C(=O)O[C@H](CC)[C@@](C)(O)[C@H](O)[C@@H](C)C(=O)[C@H](C)C[C@@]2(C)O)O[C@H](C)C[C@@H]1N(C)C [Erythromycin ethylsuccinate],scaled lipid accumulation score,library stock concentration: 2.3 mM,≤ -0.001
same,scaled lipid accumulation score,[2],≤ 0
